Out of some 71,000 compounds screened, about 310 (0.44%) were called active. Inconclusive results (about 5%) are left out. Shown is part of a subset that was picked to be rich in actives. Values without a mark were called inactive. Calls come from the whole dose curve; as a rule, active = well fitted curve in either direction with a large enough effect; inconclusive = small, poorly fitted or top-dose-only effect, or another doubt; inactive = flat fitted curve, though single readings scatter.
% is set by controls: 0 for no effect and ±100 for the full control effect; potency is the fitted concentration of half-maximal effect.

This test relates to Hsp90 C-terminal peptide / TPR2A (Hop) interaction, human. Kind of test: qHTS Assay for Disrupters of an Hsp90 Co-Chaperone Interaction. The following applies: AlphaScreen TPR2A-His6 binding biotin-Hsp90 C-terminal peptide; series mostly up to 57 µM; activity change, negative = inhibition: at the top concentration. The text has this:
NIH Chemical Genomics Center [NCGC]
NIH Molecular Libraries Screening Centers Network [MLSCN]
Hsp90 (heat shock protein 90) is the essential molecular chaperone and it accounts for 1-2% of all cytosolic proteins and is critical for the activity of diverse cellular proteins that are involved in a variety of cellular processes, including development, cell cycle, and steroid hormone signaling. Its client proteins include signaling kinases such as IGF1R, Akt, v-Src, Raf-1; regulators of cell survival such as Bcr-Abl; and transcription factors such as mutated p53, estrogen and progesterone receptors. Hsp90 has emerged as an important target for cancer treatment due to its essential role in maintaining transformation and regulating the function of oncogenic signaling proteins.
The in vivo function of Hsp90 is regulated by the binding and hydrolysis of ATP at its N-terminal. Geldanamycin binds to ATP site and inhibit Hsp90 function. Geldanamycin and its analogues are under clinical trials in cancer patients.
This domain contains the binding site for tetratricopeptide repeat (TPR) domains on HOP (Hsp Organizing Protein). TPR is a structural motif used by a significant number of cochaperones by which the in vivo function of Hsp90 is regulated. TPR2A on HOP binds specifically to MEEVD motif of the C-terminal of Hsp90.
A homogeneous AlphaScreen is developed to assess the interaction between TPR2A and MEEVD motif of the C-terminal of Hsp90 by using the isolated TPR2A domain and a synthesized 20mer Hsp90 C terminal peptide. AlphaScreen is two bead-based proximity-dependent chemical energy transfer luminescent assay platform. TPR2A-His-6 and biotinylated Hsp90 C terminal peptide will bring streptavidin donor beads and nickel chelate acceptor beads to a proximity range (less than 200 nm), and subsequently lead a chemical luminescent reaction upon exciting donor beads with 680 nm laser. Inhibition of TPR2A and MEEVD motif interaction by small molecules could attenuate or abolish this chemical luminescent reaction.
Counter screening: Biotinylated-His-6 (PerkinElmer) can be utilized as a counter screen, as it serves as a linker to bring streptavidin beads and nickel chelate beads together. The counter screen can exclude alpha screen platform false positives due to small molecules being metal chelators, biotin analogues and imidazole analogues, or due to interfering with oxygen release from donor beads. Such an assay should be utilized to qualify any activity observed in this screen.
NCGC Assay Protocol Summary:
The assay was performed on 1536-well white plate (untreated solid bottom). Liquids were dispensed by 1536-well plate washer (Kalypsys, San Diego, CA). Plates were read on EnVision (PerkinElmer, Boston, MA).TPR2A-His6 was produced using a bacteria expression system and purified using a well developed method (Ghosh et al., 2000). Hsp90 C terminal 20-mer peptide with or without an N-terminal biotin group are synthesized using automated solid phase synthesis by the Yale Keck facility. The composition of assay buffer was (in mM) 25 HEPES, 100 KCl, 2 MgCl2 and 2 DTT; 0.1% BSA and 0.01% Tween-20. TPR2A-His6 binding to biotin-Hsp90 will bring streptavidin donor beads and nickel chelate acceptor beads (PerkinElmer) together and can be measured by Alpha reading by EnVision (PerkinElmer). Free Hsp90 blocks biotin-Hsp90 binding to TPR2 and serves as a positive control in the current asssay.
The assay was performed at room temperature. All compounds were screened as titrations from […] to 46 uM final concentration. The assay was performed in 1536-well format plates (untreated white solid bottom, Corning Inc.) as follows:
Sequence,Parameter,Value,Description
1,Reagent,3 uL TPR2A-His6,Final concentration was 5nM
2,Compound,23 nL,Final titration was from 0.7 nM to 46 uM
3,Time,15 minutes,Room temperature
4,Reagent,1 uL biotin-Hsp90,With and without free Hsp90. Final concentration was 10 nM for biotin-Hsp90 and 10uM for free Hsp90.
5,Time,1 hour,Room temperature
[…]
In general terms: qHTS replaces the single test concentration by a dilution series.
Take `CC(C)[C@@H](CC(=O)N[C@@H]1CCNC[C@H]1C(=O)N[C@H](CC(=O)N[C@@H](CCC(=O)O)CC(=O)O)Cc1ccccc1)NC(=O)C[C@H](CO)NC(=O)[C@@H]1CNCC[C@H]1N`: the “activity change, negative = inhibition” value is -13.9%.
Still for that read-out and setting: under `COC(=O)N1CCC[C@@]2(CCN(C(=O)NC(C)C)C2)C1` stands -7.6%; under `O=C(CC(NS(=O)(=O)c1ccc(Cl)cc1)c1ccco1)NC1CCCC1` (centres undefined), -9.73%.
Still for that read-out and setting: under `Cc1ccccc1N1CCN(S(=O)(=O)C[C@@]23CC[C@H](C[C@H]2NC(=O)[C@@H](N)CCS(C)(=O)=O)C3(C)C)CC1` stands -8.53%.
For `CCOC(=O)c1c(NC(=O)CSc2nnc(CN3CCOCC3)n2C)sc2c1CCCC2`, the “activity change, negative = inhibition” value was -2.12%.
Same read-out and setting: the value for `CCOC(=O)CSc1nnc(CNc2ccc(F)cc2)o1` was -0.588%; that for `O=C(c1ccncc1)N1CCC2(CCN(Cc3cc(C(F)(F)F)cc(C(F)(F)F)c3)CC2)CC1` was -0.985%.
With `Cc1cccc2cc(C#N)c(N3CCCC3)nc12`, the Potency is 31.6 µM [activator] (active).
With `CCCn1nnc2sc3c(c2c1=O)CCC(C)C3` (centres undefined), the “activity change, negative = inhibition” value was -1.67%.
Same read-out and setting: the value for `CN1CCN(S(=O)(=O)c2ccc(NC(=O)C3CCCO3)cc2)CC1` (centres undefined) was -2.48%; that for `Cc1n[nH]c(C)c1S(=O)(=O)N1CCCC(C(=O)NCC2COc3ccccc3O2)C1` (centres undefined) was -0.626%.
As to `c1ccc2c(Nc3ccncc3)nc(-c3ccoc3)nc2c1`, the “activity change, negative = inhibition” value was -15.2%.
Same read-out and setting: the value for `S=c1[nH]nc(SCc2ccccc2Cl)c2[nH]cnc12` was -1.97% [at 11 µM].
For the molecule `c1ccc2sc(SCCSc3nc4ccccc4s3)nc2c1`, the activity change, negative = inhibition was 2.87% [at 11 µM].
On the same count and under the same terms, under `O=C(COc1ncnc2ccccc12)NC(=O)NCc1ccccc1` stands 2.77%; under `COc1cc([C@H]2c3cc4c(cc3[C@@H](O[C@@H]3O[C@H]5CO[C@@H](C)O[C@]5(O)C[C@H]3O)[C@@H]3COC(=O)[C@H]23)OCO4)cc(OC)c1O`, -4.89%.
Still for that read-out and setting: the value for `CN1CCc2[nH]nc(-c3n[nH]c4c3CN(C)CC4)c2C1` was -1.93% [at 11 µM]; that for `COc1ccc(Cl)cc1NC(=O)C1CC(=O)N(c2ccc(F)cc2)C1` (centres undefined) was -6.06%.
On the same count and under the same terms, the value for `Cn1cc(-c2nc3cncnc3n(-c3ccccc3)c2=O)c2ccccc21` was 12.7%; that for `CCNc1ncc2ncc(=O)n(CCc3ccccc3)c2n1` was -2.48%.
Take `O=C(Nc1cccc(F)c1)N1CCC2(CC1)CCN(S(=O)(=O)c1ccccc1)CC2`: the “activity change, negative = inhibition” value was 1.21%.
Same read-out and setting: under `Fc1cccc(/C=N\N=C/c2cccc(F)c2)c1` stands 1.39%; under `Cc1nc2cnc(Oc3cccc(Cl)c3)nc2n(C2CC2)c1=O`, -1.71%; under `CN1CCN(c2ncc3nc(-c4ccc(Cl)cc4)c(=O)n(-c4ccccc4)c3n2)CC1`, -0.003%.
Consider `O=C(O)C1CCCN1S(=O)(=O)c1ccc2c(c1)CCC2` (centres undefined), for which the “activity change, negative = inhibition” value was 0.639%.
On to `Cc1ccc2[nH]c(=O)c(-c3nc4c(C)cccn4c3NCc3ccco3)cc2c1`, for which the “activity change, negative = inhibition” value is -10.2%.
Same read-out and setting: the value for `O=C(O)c1ccc(COCC(F)(F)F)cc1` was -3.8%; that for `CSc1ccc(S(=O)(=O)Nc2cccc(F)c2)cc1` was -0.401%; that for `COc1ccc(C(=O)N2CCC[C@@]3(CCN(C(=O)NC(C)C)C3)C2)cc1` was -3.02%.
Consider `C[C@H](CCC(=O)O)[C@H]1CC[C@@H]2[C@H]3CC[C@H]4C[C@H](O)CC[C@@]4(C)[C@@H]3CC[C@@]21C`, for which the activity change, negative = inhibition was -0.844% [at 11 µM].
Still for that read-out and setting: the value for `Cc1cc(Cl)ccc1N1C(=O)CC(SCCC(=O)O)C1=O` (centres undefined) was -3.29%.
For the molecule `Cc1cccc(CNc2cc(-c3ccccc3Cl)ncn2)c1`, the “activity change, negative = inhibition” value is 6.04%.
Consider `CC1=C(C(=O)Nc2ccccc2)C(c2cccs2)C(C#N)=C(SCC#N)N1` (centres undefined), for which the “activity change, negative = inhibition” value is -27.6%.
Still for that read-out and setting: the value for `Cc1ccc(Br)cc1` was 1.28%.
On the same count and under the same terms, the value for `Cc1c(NC(=O)c2cccnc2)c(=O)n(-c2ccccc2)n1C` was 1.13% [at 26 µM]; that for `O=C(NCCc1ccco1)c1nn(Cc2ccccc2)c(=O)c2ccccc12` was 1.8%.
For the molecule `CC(=O)CCS(=O)(=O)c1ccc(C)c(C)c1`, the “activity change, negative = inhibition” value is -3.12%.
Same read-out and setting: the value for `COCCNc1ccnc(-c2cccc(NS(C)(=O)=O)c2)n1` was -3.91%.
Same read-out and setting: under `CN(CCCNC(=O)CN1C(=O)CC(C)(C)S(=O)(=O)c2ccccc21)C1CCCCC1` stands -2.54%; under `CC1(C)S[C@@H]2[C@@H](NC(=O)[C@@H](N)c3ccccc3)C(=O)N2[C@H]1C(=O)O`, -8.43%.
On the same count and under the same terms, the value for `CCOc1ccc(C(=O)N(Cc2ccc(N(C)C)cc2)C2CCS(=O)(=O)C2)cc1` (centres undefined) was -13%; that for `COc1ccc(OC)c(CN2C(=O)CCC2(C)C(=O)NC2CCCCCC2)c1` (centres undefined) was -12.8%.
In the case of `Cc1cc(C)c2nc(N3CCCC3)c(C#N)cc2c1`, the “activity change, negative = inhibition” value was 3.01%.
On to `COC(=O)[C@@]1(Cc2ccc(OC)cc2)[C@H]2c3cc(C(=O)N4CCCC4)n(Cc4ccc(OC(F)(F)F)cc4)c3C[C@H]2CN1C(=O)c1ccccc1`, for which the “activity change, negative = inhibition” value is -21%.
`c1cncc(CNc2ccnc(-c3ccc4c(c3)OCO4)n2)c1`: the “activity change, negative = inhibition” value is -6.94%.
As to `COc1cccc(N2C(=O)C3CCCN3C2c2ccc(F)cc2)c1` (centres undefined), the “activity change, negative = inhibition” value is -1.72%.
Regarding `N=C(CC(=O)Nc1ccccn1)c1ccccc1`, the activity change, negative = inhibition was -0.76% [at 11 µM].
Still for that read-out and setting: under `Nc1nc2c(ncn2[C@H]2CC[C@@H](CO)O2)c(=O)n1C(=O)c1ccccc1` stands -4.52% [at 11 µM]; under `CC(C)(O/N=C(\C(=O)N[C@@H]1C(=O)N2C(C(=O)[O-])=C(C[n+]3ccccc3)CS[C@@H]12)c1csc(N)n1)C(=O)O`, -6.49% [at 26 µM].

(Values after PubChem BioAssay AID595 (National Center for Advancing Translational Sciences (NCATS), 2007).)
